Data published in PubChem BioAssay (Tox21).
Results filed as inconclusive are left out. Activity calls are given as the source filed them. Unless noted, calls follow the shape of the dose curve; as a rule, active = well fitted curve in the direction sought with a large enough effect in the repeat runs; inconclusive = weak or mixed curves; inactive = no such curve, though single readings can be large; an effect the other way counts as inactive or inconclusive.

What was measured:
[1] = qHTS assay for small molecule agonists of the p53 signaling pathway (AID 651631; calls by dose curve; also: nearly all actives have a fitted effect of over 15% in size)
Method in brief: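 Read-out is beta-lactamase FRET fluorescence measured 2 h after substrate addition at room temperature, in HCT-116 cells with a p53 response element-driven reporter exposed to compounds for 16 h at 37 °C.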

[2] = qHTS assay for small molecule agonists of the p53 signaling pathway - cell viability (AID 651633; calls by dose curve;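 also: p53RE-bla HCT reporter cells with a stable beta-lactamase p53 reporter; series mostly up to about 83 µM; nearly all actives have a fitted effect of over 30% in size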)
Method in brief: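 p53RE-bla cells were treated with compound for 16 hours at 37 C. Cytotoxicity was then measured as CellTiter-Glo luminescence after 30 min at room temperature.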

[3] = qHTS assay for small molecules that induce genotoxicity in human embryonic kidney cells expressing luciferase-tagged ATAD5 - cell viability (AID 651634; calls by dose curve; also: nearly all actives have a fitted effect of over 25% in size)
Method in brief: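 Seeding of 2,000 HEK293T ATAD5-luciferase cells per well preceded pin-tool compound transfer. Plates sat 15.5 hr at 37C under 5% CO2, then fluorescence was read after 30 min with CellTiter-Fluor.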

[4] = qHTS assay for small molecule disruptors of the mitochondrial membrane potential - cell viability (AID 720634; calls by dose curve;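 also: human HepG2 liver cancer cells; series mostly up to about 83 µM; nearly all actives have a fitted effect of over 20% in size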)
Method in brief: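 Measuring cytotoxicity alongside mitochondrial potential, the screen quantified ATP by luminescence in HepG2 cells after 1 hr compound incubation and a 30 min room-temperature CellTiter-Glo step.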

[5] = qHTS assay to test for compound auto fluorescence at 590 nm (red) in HepG2 cells (AID 720674)
Method in brief: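 Fluorescence at 590 nm emission following 540 nm excitation was recorded from HepG2 wells one hour after compound transfer, with DMSO-only wells as vehicle and Rose Bengal sodium equivalency as the scale.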

[6] = qHTS assay to test for compound auto fluorescence at 535 nm (green) in HepG2 cells (AID 720675)
[7] = qHTS assay to test for compound auto fluorescence at 460 nm (blue) in HEK293 cells (AID 720678)
Method in brief: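 Blue read-out at excitation 405 nm and emission 460 nm follows overnight compound exposure of HEK293 cells at 37C in 5% CO2. Activity is given as auto fluorescence equivalency to triamterene.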

[8] = qHTS assay to test for compound auto fluorescence at 590 nm (red) in HEK293 cells (AID 720679)
Method in brief: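 Red channel, Ex/Em 540/590nm; signal expressed as equivalency to Rose Bengal sodium. HEK293, 2,000 cells/well, 10% dialyzed FBS; 23 nL compound pinned after 4-5 hr attachment; overnight 37C/5% CO2 before reading.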

[9] = qHTS assay to test for compound auto fluorescence at 535 nm (green) in HEK293 cells (AID 720680)
[10] = qHTS assay to test for compound auto fluorescence at 460 nm (blue) in HEK293 cell free culture (AID 720681)
Method in brief: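 Compounds were added to cell-free DMEM with 10% FBS and fluorescence read directly. The blue channel used 405 nm excitation and 460 nm emission, with triamterene as the reference fluorophore.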

[11] = qHTS assay to test for compound auto fluorescence at 535 nm (green) in HEK293 cell free culture (AID 720682)
Method in brief: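 Fluorescein serves as the green reference fluorophore; each compound's intrinsic emission at 535 nm (excitation 485 nm) is reported as an equivalent amount of that dye, measured in serum-containing DMEM without cells.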

[12] = qHTS assay to test for compound auto fluorescence at 590 nm (red) in HEK293 cell free culture (AID 720683)
Method in brief: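 Cell-free wells of DMEM with 10% FBS received compound, and intrinsic fluorescence was read at excitation/emission 540/590 nm. Values expressed as equivalence to Rose Bengal sodium.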

[13] = qHTS assay to test for compound auto fluorescence at 590 nm (red) in HepG2 cell free culture (AID 720684)
Method in brief: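 Compound was pinned into wells holding MEM with 10% FBS and no cells, and red fluorescence was read at Ex/Em 540/590 nm. Signal is expressed as auto fluorescence equivalency relative to Rose Bengal sodium.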

[14] = qHTS assay to test for compound auto fluorescence at 460 nm (blue) in HepG2 cell free culture (AID 720685)
Method in brief: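 Compound (23 nL) or DMSO pinned into cell-free MEM with 10% FBS; blue fluorescence read at 405/460 nm excitation/emission, expressed as auto-fluorescence equivalency to triamterene.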

[15] = qHTS assay to test for compound auto fluorescence at 535 nm (green) in HepG2 cell free culture (AID 720686)
[16] = qHTS assay to test for compound auto fluorescence at 460 nm (blue) in HepG2 cells (AID 720687)
Method in brief: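 HepG2 cells in MEM with 10% FBS, attached overnight at 37 C, were exposed to compound or DMSO for 1 hr at 37 C, 5% CO2. Blue fluorescence was read at 405/460 nm, with triamterene as reference fluorophore.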

[17] = biological target: Glucocorticoid receptor (Homo sapiens) (UniProt P04150); test: qHTS assay to identify small molecule agonists of the glucocorticoid receptor (GR) signaling pathway (AID 720691; active = well fitted activation curve with a large enough effect in the signal ratio in the repeat runs, not every such curve was filed as active; the % refers to the signal ratio)
Method in brief: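 Reporter read-out: fluorescence intensity following 2 h room-temperature LiveBLAzer B/G FRET substrate loading. Prior step: GR-bla HeLa cells held 4 h, then treated 18 h at 37 C.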

[18] = biological target: Glucocorticoid receptor (Homo sapiens) (UniProt P04150); test: qHTS assay to identify small molecule antagonists of the glucocorticoid receptor (GR) signaling pathway (AID 720692; active = well fitted inhibition curve with a large enough effect in the signal ratio in the repeat runs, not every such curve was filed as active; the % refers to the signal ratio)
Method in brief: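 Dexamethasone (5 nM final) stimulated a stably integrated GRE-beta-lactamase reporter in HeLa cells during 18 h co-incubation with compounds; signal was quantified as fluorescence intensity of B/G FRET substrate after 2 h.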

[19] = qHTS assay to identify small molecule antagonists of the glucocorticoid receptor (GR) signaling pathway - cell viability counter screen (AID 720693); also: nearly all actives have a fitted effect of over 55% in size
[20] = qHTS assay for identifying genotoxic compounds that show differential cytotoxicity against isogenic chicken DT40 cell lines with known DNA damage response pathways - wild type cell line (AID 743012); also: nearly all actives have a fitted effect of over 60% in size
Method in brief: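 Using parental DT40 (300 cells/well), compounds delivered in DMSO incubate 40 h at 37 C/5% CO2. CellTiter-Glo reagent then stands 30 min at room temperature, and luminescence gives cell viability.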

[21] = qHTS assay for identifying genotoxic compounds that show differential cytotoxicity against isogenic chicken DT40 cell lines with known DNA damage response pathways - Rev3 mutant cell line (AID 743014); also: nearly all actives have a fitted effect of over 55% in size
[22] = qHTS assay for identifying genotoxic compounds that show differential cytotoxicity against isogenic chicken DT40 cell lines with known DNA damage response pathways - Rad54/Ku70 mutant cell line (AID 743015); also: nearly all actives have a fitted effect of over 60% in size
[23] = qHTS assay to identify small molecule antagonists of the androgen receptor (AR) signaling pathway - cell viability counter screen (AID 743033; also: nearly all actives have a fitted effect of over 45% in size)
[24] = biological target: Androgen receptor (Homo sapiens) (UniProt P10275); test: qHTS assay to identify small molecule agonists of the androgen receptor (AR) signaling pathway (AID 743036; active = well fitted activation curve with a large enough effect in the signal ratio in the repeat runs, with a control signal flat, not every such curve was filed as active; the % refers to the signal ratio)
Method in brief: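 Fluorescence from a beta-lactamase FRET substrate served as read-out in AR-UAS-bla GripTite HEK293 cells. Cells were treated with DMSO-dissolved compounds for 16 h at 37C, then with LiveBLAzer B/G substrate for 2 h at room temperature.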

Measured: Potency

Chain of Glucocorticoid receptor (Homo sapiens) (P04150 whole entry, looked up): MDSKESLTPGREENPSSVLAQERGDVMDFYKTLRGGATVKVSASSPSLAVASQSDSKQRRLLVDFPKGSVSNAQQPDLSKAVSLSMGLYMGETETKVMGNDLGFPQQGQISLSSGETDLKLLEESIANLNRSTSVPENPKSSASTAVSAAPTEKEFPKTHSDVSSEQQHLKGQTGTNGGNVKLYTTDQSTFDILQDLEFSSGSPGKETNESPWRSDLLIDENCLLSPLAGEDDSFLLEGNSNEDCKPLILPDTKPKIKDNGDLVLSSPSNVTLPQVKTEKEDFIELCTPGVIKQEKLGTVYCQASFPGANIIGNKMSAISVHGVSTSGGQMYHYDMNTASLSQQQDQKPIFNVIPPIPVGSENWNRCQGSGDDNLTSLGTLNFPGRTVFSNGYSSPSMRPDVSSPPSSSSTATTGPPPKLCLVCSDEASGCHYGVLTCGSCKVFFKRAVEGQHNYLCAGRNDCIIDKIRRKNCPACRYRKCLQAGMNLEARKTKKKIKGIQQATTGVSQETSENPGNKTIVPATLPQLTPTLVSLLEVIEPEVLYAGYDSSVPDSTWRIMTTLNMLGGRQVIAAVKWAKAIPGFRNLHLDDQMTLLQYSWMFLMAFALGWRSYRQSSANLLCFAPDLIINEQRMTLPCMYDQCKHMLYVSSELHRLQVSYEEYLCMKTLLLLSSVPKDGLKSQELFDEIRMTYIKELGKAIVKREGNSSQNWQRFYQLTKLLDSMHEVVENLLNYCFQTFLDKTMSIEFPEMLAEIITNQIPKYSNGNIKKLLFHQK
Chain of Androgen receptor (Homo sapiens) (P10275 whole entry, looked up): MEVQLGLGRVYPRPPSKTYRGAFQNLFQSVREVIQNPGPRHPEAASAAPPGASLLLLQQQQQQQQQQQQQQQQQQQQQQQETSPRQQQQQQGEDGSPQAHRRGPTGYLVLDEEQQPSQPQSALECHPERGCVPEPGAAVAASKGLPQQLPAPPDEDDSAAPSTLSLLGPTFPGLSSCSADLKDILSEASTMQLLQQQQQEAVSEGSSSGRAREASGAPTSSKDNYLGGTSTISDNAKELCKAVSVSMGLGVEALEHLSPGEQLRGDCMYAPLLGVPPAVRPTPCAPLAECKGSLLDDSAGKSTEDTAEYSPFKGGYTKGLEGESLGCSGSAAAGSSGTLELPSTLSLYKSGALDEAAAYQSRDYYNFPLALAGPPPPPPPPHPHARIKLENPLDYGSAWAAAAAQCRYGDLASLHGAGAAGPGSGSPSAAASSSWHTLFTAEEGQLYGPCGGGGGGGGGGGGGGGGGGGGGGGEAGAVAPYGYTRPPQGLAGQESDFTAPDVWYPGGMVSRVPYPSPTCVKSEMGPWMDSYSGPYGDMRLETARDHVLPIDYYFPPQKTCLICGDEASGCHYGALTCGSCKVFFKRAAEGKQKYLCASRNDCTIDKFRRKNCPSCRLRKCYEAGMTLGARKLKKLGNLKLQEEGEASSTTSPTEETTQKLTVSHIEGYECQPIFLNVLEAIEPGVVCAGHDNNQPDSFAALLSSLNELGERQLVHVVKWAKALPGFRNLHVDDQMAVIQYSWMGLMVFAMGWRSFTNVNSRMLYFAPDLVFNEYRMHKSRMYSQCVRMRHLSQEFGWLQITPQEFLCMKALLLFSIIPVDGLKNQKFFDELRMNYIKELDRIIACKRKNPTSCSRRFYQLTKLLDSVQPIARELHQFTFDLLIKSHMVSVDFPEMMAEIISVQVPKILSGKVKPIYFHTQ

CCCCCN(C)CCC(O)(P(=O)(O)O)P(=O)(O)O
inactive: all assays above
